The record followed here is the antibiotic and cytotoxicity screens of Wong et al. (2023).

Out of some 39,000 compounds screened, about 500 (1.3%) were called active. Only a selection was taken, and actives are over-represented in it overall.

The subject of this test is S. aureus RN4220. In words: growth inhibition call (relative growth <= 0.2). The settings on record: 50 µM.
On to `O=P(O)(O)C(Sc1ccc(Cl)cc1)P(=O)(O)O`, for which the growth inhibition call is “inactive”.
As for `C[C@H]1CCCCO[C@@H](CN(C)Cc2ccc3c(c2)OCO3)[C@@H](C)CN([C@@H](C)CO)C(=O)c2cc(NC(=O)CCC(F)(F)F)ccc2O1`, the growth inhibition call is “inactive”.
As to `O=C(C[C@@H]1CC[C@H]2[C@@H](COC[C@@H](O)CN2C(=O)Nc2cccc(F)c2)O1)NCCCN1CCOCC1`, the growth inhibition call is “inactive”.
With `CC1CC2C3CCC4=CC(=O)C=CC4(C)C3(Cl)C(O)CC2(C)C1(OC(=O)c1ccco1)C(=O)CCl` (stereo not given), the growth inhibition call was “inactive”.
For the molecule `C[C@H](CO)N1C[C@H](C)[C@H](CN(C)C(=O)Nc2ccc3c(c2)OCO3)Oc2ncc(-c3cncnc3)cc2C1=O`, the growth inhibition call was “inactive”.
In the case of `C[C@H](CO)N1C[C@H](C)[C@H](CN(C)C(=O)Nc2ccccc2)Oc2c(NS(=O)(=O)c3cn(C)cn3)cccc2C1=O`, the growth inhibition call was “inactive”.
`C[C@H](CO)N1C[C@H](C)[C@@H](CN(C)S(C)(=O)=O)Oc2cc(-c3ccccc3F)ccc2S1(=O)=O`: the growth inhibition call is “inactive”.
As for `C[C@H](CO)N1C[C@H](C)[C@@H](CN(C)S(=O)(=O)c2cn(C)cn2)OCCCC[C@H](C)Oc2ccc(NC(=O)Nc3ccc(C(F)(F)F)cc3)cc2C1=O`, the growth inhibition call was “inactive”.
Turning to `N=C(N=C(N)N)Nc1cc(-c2cccs2)n[nH]1`, the growth inhibition call is “inactive”.
Take `C[C@@H]1CN([C@H](C)CO)C(=O)c2cc(NC(=O)Nc3cccc4ccccc34)ccc2O[C@@H]1CN(C)C(=O)NC1CCCCC1`: the growth inhibition call was “inactive”.
`Cc1noc(C)c1NC(=O)N(C)C[C@@H]1OCCCC[C@@H](C)Oc2ccc(NC(=O)Nc3ccc(F)cc3)cc2C(=O)N([C@@H](C)CO)C[C@H]1C`: the growth inhibition call is “inactive”.
For the molecule `C[C@H]1CN([C@@H](C)CO)S(=O)(=O)c2ccc(C#CC(C)(C)O)cc2O[C@H]1CN(C)Cc1ccc(F)cc1`, the growth inhibition call was “inactive”.
Regarding `C[C@H](CO)N1C[C@H](C)[C@H](CN(C)Cc2ccccc2C(F)(F)F)OCc2ccccc2-c2ccccc2C1=O`, the growth inhibition call was “inactive”.
Turning to `CC[C@H](C)[C@H](N)C1=N[C@H](C(=O)N[C@@H](CC(C)C)C(=O)N[C@@H]2CCC(=O)[O][Zn][O]C(=O)C[C@H]3NC(=O)[C@H](Cc4c[nH]cn4)NC(=O)[C@@H](Cc4ccccc4)NC(=O)[C@H]([C@@H](C)CC)NC(=O)[C@@H](CCCN)NC(=O)[C@H](CCCCNC(=O)[C@H](CC(N)=O)NC3=O)NC(=O)[C@H]([C@@H](C)CC)NC2=O)CS1`, the growth inhibition call is “active”.
Regarding `CCn1cc(C(=O)O)c(=O)c2cnc(N3CCNCC3)nc21`, the growth inhibition call was “inactive”.
For the molecule `C/C=C/c1ccc2c(c1)O[C@H](CN(C)Cc1ccc(C(=O)O)cc1)[C@@H](C)CN([C@H](C)CO)S2(=O)=O`, the growth inhibition call is “inactive”.
For `C[C@@H]1CN([C@H](C)CO)C(=O)CCCn2nncc2CO[C@H]1CN(C)C(=O)Nc1ccnc(N2CCOCC2)c1` the value was “inactive”; for `Cc1noc(C)c1NC(=O)Nc1ccc2c(c1)C(=O)N([C@@H](C)CO)C[C@H](C)[C@H](CN(C)S(=O)(=O)c1ccccc1)O2`, “inactive”.
`COc1ccc(CN(C)C[C@H]2OCCCC[C@@H](C)Oc3ccc(NC(=O)Nc4ccc5c(c4)OCO5)cc3C(=O)N([C@H](C)CO)C[C@H]2C)cc1`: the growth inhibition call is “inactive”.
As to `Cn1cnc(CCNC(=O)C[C@@H]2CC[C@@H]3[C@H](COC[C@H](O)CN3C(=O)Nc3ccc(C(F)(F)F)cc3)O2)c1`, the growth inhibition call is “active”.
For `COc1cccc2c1C(=O)c1c(O)c3c(c(O)c1C2=O)C[C@@](O)(C(C)=O)C[C@@H]3O[C@H]1C[C@H](N)[C@H](O)[C@H](C)O1` the value was “active”; for `FC(F)(F)c1cc(NC(=S)Nc2ccc(Br)cc2-c2nn[nH]n2)cc(C(F)(F)F)c1`, “active”; for `O=C(C[C@H]1CC[C@H]2[C@@H](COC[C@H](O)CN2C(=O)Nc2ccc(C(F)(F)F)cc2)O1)NCCc1ccncc1`, “active”.
`Cn1c(=O)c2c(ncn2CC(=O)N2CCN(c3ccccc3F)CC2)n(C)c1=O`: the growth inhibition call was “inactive”.
For `C[C@H](CO)N1C[C@H](C)[C@H](CN(C)C(=O)Nc2ccc(C(F)(F)F)cc2)OCc2cnnn2CCCC1=O` the value was “inactive”; for `C[C@@H]1CN([C@@H](C)CO)C(=O)c2cc(NC(=O)Cc3ccccc3)ccc2O[C@@H](C)CCCCO[C@H]1CN(C)Cc1ccc2c(c1)OCO2`, “inactive”; for `CS(=O)(=O)c1ccc(C(O)C(CO)NC(=O)C(Cl)Cl)cc1` (stereo not given), “inactive”.
For `O=C(NC1CCCCCCC1)c1ccccc1-c1ccccc1`, the growth inhibition call is “inactive”.
Consider `C[C@H](CO)N1C[C@H](C)[C@@H](CN(C)S(=O)(=O)c2cn(C)cn2)Oc2ccc(NC(=O)Nc3ccc4c(c3)OCO4)cc2CC1=O`, for which the growth inhibition call is “inactive”.
Consider `CCNC1CC(N)C(OC2OC(CN)=CCC2N)C(O)C1OC1OCC(C)(O)C(NC)C1O.O=S(=O)(O)O.O=S(=O)(O)O` (stereo not given), for which the growth inhibition call was “inactive”.
Regarding `OCCc1ccc2c(c1)OCO2`, the growth inhibition call was “inactive”.
As for `Cc1ccc(S(=O)(=O)Nc2ccc3c(c2)C(=O)N(C)[C@H]2CC[C@@H](CC(=O)NCCc4ccncc4)O[C@H]2CO3)cc1`, the entry is “inactive”; as for `CC[C@@H]1OC(=O)C[C@@H](O)[C@H](C)[C@@H](O[C@@H]2O[C@H](C)[C@@H](O)[C@H](N(C)C)[C@H]2O)[C@@H](CCN2C[C@H](C)C[C@H](C)C2)C[C@@H](C)C(=O)/C=C/C(C)=C\[C@@H]1CO[C@@H]1O[C@H](C)[C@@H](O)[C@@H](OC)[C@H]1OC`, “active”.
As for `COC1=C2C[C@@H](C)C[C@H](OC)[C@H](O)[C@@H](C)/C=C(\C)[C@H](OC(N)=O)[C@@H](OC)/C=C\C=C(/C)C(=O)NC(=CC1=O)C2=O`, the entry is “inactive”.
For `CC(C)C[C@@H]1NC(=O)[C@@H](C(C)C)NC(=O)[C@@H]2CCCN2C(=O)[C@@H](CC(=O)O)NC(=O)[C@@H](Cc2c[nH]c3ccccc23)NC1=O`, the growth inhibition call is “inactive”.
As for `Cc1cc(C(=O)c2cc3cc(Cl)ccc3o2)ccc1Cl`, the growth inhibition call was “inactive”.
Turning to `C#CC[C@H](c1nc2cc(Cl)ccc2c(=O)n1Nc1ccccc1)N(CCCN)C(=O)c1cccc(Cl)c1F`, the growth inhibition call is “active”.
Turning to `COc1ccc(CN(C)C[C@H]2OCCCC[C@H](C)Oc3ccc(NC(=O)c4ccccc4)cc3C(=O)N([C@@H](C)CO)C[C@@H]2C)cc1`, the growth inhibition call was “inactive”.
Consider `C[C@H]1CCCCO[C@@H](CN(C)C(=O)Cc2ccccc2)[C@@H](C)CN([C@@H](C)CO)C(=O)c2cc(NS(=O)(=O)c3ccc(F)cc3)ccc2O1`, for which the growth inhibition call is “inactive”.
With `CN(C)c1cc[n+](C(=O)N2CCOCC2)cc1`, the growth inhibition call is “inactive”.
Take `CN[C@@H]1[C@@H](O[C@H]2O[C@H](CO)[C@@H](N)[C@H](O)[C@H]2O)O[C@H]2C[C@@H](N)[C@H](O[C@H]3[C@H](O)[C@@H](O)[C@H](N)C[C@@H]3N)O[C@@H]2[C@@H]1O`: the growth inhibition call was “inactive”.
As to `CN(C)C(=O)c1ccc(-c2cccc(-c3nc(C(=O)NC4CCCC4)cc4c3[C@@H](CCO)N([S@](=O)C(C)(C)C)C4)c2)cc1`, the growth inhibition call was “inactive”.
For `C[C@@H]1CN([C@@H](C)CO)C(=O)c2cc(NC(=O)CCC(F)(F)F)ccc2O[C@H]1CN(C)C(=O)Nc1ccc(C(F)(F)F)cc1` the value was “inactive”; for `COc1ccc2c3c(n(c2c1)C)[C@@H](CO)N(C[C@]13CN(C1)C(=O)CN(C)C)C(=O)CN(C)C`, “inactive”.
For the molecule `CO[C@@H]1CN(C)C(=O)c2ccc(NC(=O)C3CCCC3)cc2OC[C@@H](C)N(C(=O)Nc2ccc(C(F)(F)F)cc2)C[C@H]1C`, the growth inhibition call is “inactive”.
For the molecule `Cc1noc(C)c1NC(=O)Nc1ccc2c(c1)C(=O)N([C@@H](C)CO)C[C@@H](C)[C@@H](CN(C)Cc1ccc(C(=O)O)cc1)OCCCC[C@H](C)O2`, the growth inhibition call is “inactive”.
As to `CS(=O)(=O)CCOC(=O)C1=CC(CCCO)=C[C@@H](c2ccc(CN3CCCC3)cc2)N(Cc2sc3ccccc3c2Cl)C=C1C(=O)OCCS(C)(=O)=O`, the growth inhibition call is “active”.
`NCC1OC(OC2C(N)CC(N)C(OC3OC(CO)C(O)C(N)C3O)C2O)C(N)C(O)C1O.O=S(=O)(O)O` (stereo not given): the growth inhibition call was “active”.
Regarding `C[C@@H]1CN([C@H](C)CO)C(=O)c2cc(NC(=O)Nc3ccc4c(c3)OCO4)ccc2O[C@@H](C)CCCCO[C@@H]1CN(C)C(=O)c1ccccc1`, the growth inhibition call was “inactive”.
With `CCc1nc2ccc(C(=O)NCCN3CCNC3=O)cn2c1N(CC)Cc1cccc(Br)c1`, the growth inhibition call was “inactive”.
As to `COc1ccc(S(=O)(=O)N(C)C[C@@H]2Oc3c(NC(=O)C4CC4)cccc3C(=O)N([C@@H](C)CO)C[C@@H]2C)cc1`, the growth inhibition call is “inactive”.
As to `O=C(N[C@@H](c1ccc(-c2ccccc2)cc1)c1cnccn1)C1CCN(CCCOc2ccccc2)CC1`, the growth inhibition call was “inactive”.
As for `C[C@@H]1CN([C@H](C)CO)C(=O)c2cccc(NC(=O)c3cnccn3)c2O[C@H]1CN(C)S(=O)(=O)c1ccccc1`, the entry is “inactive”.
For `C[C@@H]1CN([C@@H](C)CO)C(=O)c2cc(NC(=O)Nc3ccc(F)cc3)ccc2O[C@@H](C)CCCCO[C@@H]1CN(C)Cc1ccccc1` the value was “inactive”.
For `NC(=O)c1cc[n+](CC2=C(C(=O)O)N3C(=O)[C@@H](NC(=O)Cc4cccs4)[C@H]3SC2)cc1`, the growth inhibition call is “active”.
Turning to `Cc1ccc(S(=O)(=O)N(C)C[C@H]2Oc3ccc(NS(=O)(=O)c4ccccc4)cc3C(=O)N([C@@H](C)CO)C[C@H]2C)cc1`, the growth inhibition call was “inactive”.
Consider `O=C(C[C@@H]1C[C@@H]2c3cc(NC(=O)c4ccc5c(c4)OCO5)ccc3O[C@@H]2[C@H](CO)O1)NCc1ccc(Oc2ccccc2)cc1`, for which the growth inhibition call was “inactive”.
In the case of `CC(C)(ON=C(C(=O)NC1C(=O)N2C(C(=O)[O-])=C(C[n+]3ccccc3)CSC12)c1csc(N)n1)C(=O)O` (stereo not given), the growth inhibition call was “inactive”.
Consider `C[C@@H]1CCCCO[C@@H](CN(C)CC2CC2)[C@H](C)CN([C@@H](C)CO)C(=O)c2cc(NC(=O)Nc3ccc(C(F)(F)F)cc3)ccc2O1`, for which the growth inhibition call was “inactive”.
In the case of `C[C@H](CO)N1C[C@H](C)[C@@H](CN(C)Cc2ccc(Cl)c(Cl)c2)Oc2ccc(NC(=O)C3CCCCC3)cc2CC1=O`, the growth inhibition call was “inactive”.
